PI5P4K alpha inh – PI5P4K alpha (human) kinase inhibition; P48426; PI5P4Kalpha enzyme, ADP-Glo luminescence, 60 min; active compounds read low; max response, %; 330,000 compounds, 1.2% hits; AID 652105; active = max response of -50% or lower; inconclusive = between -30% and -50%; inactive = -30% or higher; note: value at the top dose of about 77 µM; % is set by controls: 0 for no effect and ±100 for the full control effect
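qHTS, 1536-well: enzyme/substrate mix, compound by pin tool, 5 microM ATP final; RT 60 min; ADP-Glo reagents 1 (45 min) then 2 (30 min); luminescence.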
G9a inh – G9a (human) methyltransferase inhibition; Q96KQ7; G9a H3K9 monomethylation, AlphaScreen, 2 h; Potency, µM (series often up to 102 µM), for inactives: top-dose activity, negative = inhibition, actives largely listed as inhibitors; 350,000 compounds, 8.8% hits; AID 504332; note: potency is the fitted concentration of half-maximal effect; % is set by controls: 0 for no effect and ±100 for the full control effect; nearly all actives have a fitted effect of over 75% in size
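Methyltransferase reactions run at room temperature for 2 h (20 nM enzyme, 500 nM biotin-H3K9 peptide, 20 uM SAM) after a 15 min compound preincubation; product detected by AlphaScreen beads and anti-H3K9me1 antibody.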
BAZ2B inh – blocks human BAZ2B; Q9UIF8; AlphaScreen BAZ2B-H3K14Ac peptide displacement; Potency, µM (highest dose often 114 µM), for the others: top-dose activity change, negative = inhibition, most hits filed as inhibitors; 360,000 compounds, 4.4% hits; note: potency is the fitted concentration of half-maximal effect; % is set by controls: 0 for no effect and ±100 for the full control effect; nearly all actives have a fitted effect of over 60% in size
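Protein-peptide AlphaScreen: BAZ2B 50 nM, b-H3K14Ac 50 nM, 1x PBS pH 7.4 + 0.01% Tween-20. Preincubation 30 min RT; cpd 30 min RT (top 110 uM); beads 20 min RT, light-protected.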
JMJD2A Tudor inh – inhibitors of human JMJD2A Tudor domain; O75164; AlphaScreen JMJD2A-Tudor / H3K4me3 peptide binding; Potency, µM (highest dose often 114 µM), for the others: at the top dose activity change, negative = inhibition, most hits filed as inhibitors; 390,000 compounds, 4.4% hits; AID 504339; note: potency is the fitted concentration of half-maximal effect; % is set by controls: 0 for no effect and ±100 for the full control effect; nearly all actives have a fitted effect of over 50% in size
Target sequence (O75164 whole entry, looked up, the tested form may be a part): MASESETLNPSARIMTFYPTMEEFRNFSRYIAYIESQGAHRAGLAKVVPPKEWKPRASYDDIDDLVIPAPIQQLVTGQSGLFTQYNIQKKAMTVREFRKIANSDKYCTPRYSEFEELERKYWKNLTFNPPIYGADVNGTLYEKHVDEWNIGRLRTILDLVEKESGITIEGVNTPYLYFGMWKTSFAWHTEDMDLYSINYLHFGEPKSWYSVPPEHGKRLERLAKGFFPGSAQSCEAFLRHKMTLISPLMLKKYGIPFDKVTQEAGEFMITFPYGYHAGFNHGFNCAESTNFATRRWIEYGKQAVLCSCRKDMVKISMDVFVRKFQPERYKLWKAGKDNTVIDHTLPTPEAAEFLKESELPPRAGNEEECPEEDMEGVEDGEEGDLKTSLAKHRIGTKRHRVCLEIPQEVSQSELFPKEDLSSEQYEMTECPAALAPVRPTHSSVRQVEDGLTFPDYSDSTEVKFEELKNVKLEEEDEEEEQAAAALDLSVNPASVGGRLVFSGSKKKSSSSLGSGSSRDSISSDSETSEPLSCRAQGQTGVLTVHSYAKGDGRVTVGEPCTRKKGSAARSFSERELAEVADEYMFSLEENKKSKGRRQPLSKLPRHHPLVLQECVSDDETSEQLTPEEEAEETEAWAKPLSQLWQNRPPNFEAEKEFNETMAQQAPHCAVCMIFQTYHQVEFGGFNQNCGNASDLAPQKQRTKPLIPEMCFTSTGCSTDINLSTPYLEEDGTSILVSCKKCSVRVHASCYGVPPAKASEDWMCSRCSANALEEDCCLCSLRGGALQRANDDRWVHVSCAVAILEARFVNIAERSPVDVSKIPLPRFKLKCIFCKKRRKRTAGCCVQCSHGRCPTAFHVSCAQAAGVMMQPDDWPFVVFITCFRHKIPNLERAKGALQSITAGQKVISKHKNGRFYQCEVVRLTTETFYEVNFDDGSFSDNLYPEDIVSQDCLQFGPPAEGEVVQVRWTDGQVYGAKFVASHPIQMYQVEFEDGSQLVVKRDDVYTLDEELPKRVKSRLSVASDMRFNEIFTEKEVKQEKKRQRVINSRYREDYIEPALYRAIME
HP1b chromo inh – inhibitors of HP1-beta chromodomain binding to methylated histone tails. P83916. AlphaScreen HP1-beta / biotin-H3K9me3 peptide binding. Potency, µM (titrated, usually from 114 µM), for inactives: top-dose activity change, negative = inhibition, usual class: inhibitors. 390,000 compounds, 0.56% hits; note: potency is the fitted concentration of half-maximal effect; nearly all actives have a fitted effect of over 70% in size
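HP1-beta protein (50 nM final) preincubated 30 min at room temperature with biotinylated H3(1-18)K9me3 peptide (50 nM) in PBS pH 7.4, 0.01% Tween-20, then compound added for 30 min. AlphaScreen streptavidin donor/nickel chelate acceptor beads (10 ug/mL final), 30 min dark, luminescence read.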
L3MBTL1 inh – blocks human L3MBTL1 | AlphaScreen L3MBTL1–H3K9me1 peptide binding | Potency, µM (top dose mostly 57.1 µM), for the others: at the top dose activity, negative = inhibition, usual class: inhibitors | 230,000 compounds, 0.66% hits | AID 485360; note: potency is the fitted concentration of half-maximal effect; % is set by controls: 0 for no effect and ±100 for the full control effect; nearly all actives have a fitted effect of over 60% in size
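First, the protein-peptide complex forms for 30 min at room temperature (L3MBTL1 50 nM, biotinylated H3K9me1 peptide 75 nM). Next, compounds are pin-transferred and incubated 30 min. Finally, AlphaScreen beads are added and read after 30 min.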
* = called active by the depositor; [ ] = another dose, or the depositor's remark. Rows were chosen to be rich in hits. Some 11% of all compounds tested hit in one or more screens of this group. Unless noted, calls come from the whole dose curve; as a rule, active = well fitted inhibition curve with a large enough effect; inconclusive = small, poorly fitted or top-dose-only effect; inactive = no such curve, though single readings can be large or run the other way.

What do the screens show for `Cc1cccc(C)c1NC(=O)Cn1cc(C(=O)C2CC2)c2ccccc21`?
G9a inh: 0%[59 µM]; BAZ2B inh: -13%; JMJD2A Tudor inh: -9%; HP1b chromo inh: 17%

How did COc1ccc(NC(=O)Cn2cc(C(=O)C3CCCCC3)c3ccccc32)cc1 do in these assays?
G9a inh: -2%[59 µM]; BAZ2B inh: -4%; JMJD2A Tudor inh: -11%; HP1b chromo inh: 24%

What do the screens show for `CC1(C)Cc2c(sc3nnn(Cc4ccccc4)c(=O)c23)CO1`?
PI5P4K alpha inh: 5; G9a inh: 13µM*; BAZ2B inh: -7%; JMJD2A Tudor inh: 7%; HP1b chromo inh: 24%; L3MBTL1 inh: 7%

Results for O=C(O)c1cccc(NC(=S)NC(=O)c2ccncc2)c1 ?
PI5P4K alpha inh: -7; G9a inh: 45µM*; JMJD2A Tudor inh: inconclusive; HP1b chromo inh: -19%; L3MBTL1 inh: 2%

Results for COc1cc(OC)cc(C(=O)Nn2cc(C(=O)Nc3ccccc3F)c3ccccc3c2=O)c1 ?
PI5P4K alpha inh: 0; G9a inh: -14%; BAZ2B inh: -34%; JMJD2A Tudor inh: -18%; HP1b chromo inh: 10%; L3MBTL1 inh: -6%

How did CC(C)NC(=O)c1onc(CSc2ccc(F)c(F)c2)c1C(=O)NC(C)C do in these assays?
PI5P4K alpha inh: 0; JMJD2A Tudor inh: 12%; HP1b chromo inh: 124%

How did CCOc1ccc2[nH]c(=O)c(CN(Cc3ccco3)C(CC)c3nnnn3Cc3ccccc3)cc2c1 (stereo unspecified) do in these assays?
PI5P4K alpha inh: 12; G9a inh: 35µM*; BAZ2B inh: 2%; JMJD2A Tudor inh: -35%; HP1b chromo inh: 12%; L3MBTL1 inh: -6%

Results for Cc1ccc(C(=O)N2CCc3cc(CNC(=O)CSc4ccccc4)ccc32)cc1 ?
G9a inh: 5%[59 µM]; BAZ2B inh: -15%; JMJD2A Tudor inh: -27%; HP1b chromo inh: -13%

How did CC1=C(C(=O)Nc2cc(C)cc(C)c2)C2(CCCCC2)OC1=O do in these assays?
G9a inh: -20%[59 µM]; BAZ2B inh: -5%; JMJD2A Tudor inh: -6%; HP1b chromo inh: 16%

How did Cc1ccc(S(=O)(=O)CC(=O)N2CCN(c3nc4c(F)cccc4s3)CC2)cc1 do in these assays?
G9a inh: -17%[59 µM]; BAZ2B inh: -12%; JMJD2A Tudor inh: -14%; HP1b chromo inh: 26%

Results for COc1ccc(NC(=O)N2CC3(CCN(C(=O)c4cccc(F)c4)CC3)C2)cc1 ?
G9a inh: 5%[12.7 µM]

Results for COc1cc(SC#N)ccc1N=Cc1c(C)[nH]n(-c2ccc(C)c(C)c2)c1=O ?
PI5P4K alpha inh: -5; G9a inh: 10µM*; BAZ2B inh: -2%; JMJD2A Tudor inh: -19%; HP1b chromo inh: -8%; L3MBTL1 inh: -10%

What do the screens show for `CCN1C=C(Cc2ccccc2C)C2=C(C1)C(c1ccccc1C)C(C#N)=C(N)O2` (stereo unspecified)?
PI5P4K alpha inh: -9; G9a inh: 14µM*; BAZ2B inh: 45µM*; JMJD2A Tudor inh: 56µM*; HP1b chromo inh: inconclusive

How did Cc1ccc(Nc2ccc3cc(S(=O)(=O)N4CCC(C)CC4)ccc3n2)c(Cl)c1 do in these assays?
G9a inh: 16µM*; BAZ2B inh: -7%; JMJD2A Tudor inh: 20%; HP1b chromo inh: 55%

What do the screens show for `COc1cccc(C(=O)N2CCN(C3CCN(Cc4ccccc4)CC3)CC2)c1`?
G9a inh: 8.9µM*; BAZ2B inh: 28µM*

How did CN(C)c1ncc2nc(-c3ccc(Cl)cc3)c(=O)n(-c3ccccc3)c2n1 do in these assays?
G9a inh: 1%[0.501 µM]

What do the screens show for `COc1ccc(CNC(=O)Nc2cn(CC(C)C)c(=O)c3ccccc23)cc1`?
G9a inh: inconclusive; BAZ2B inh: 3%[57.1 µM]; JMJD2A Tudor inh: -16%; HP1b chromo inh: 21%
